Epigenetic mod: derepresses silenced GFP locus in mouse C127i cells; mouse C127i GFP locus derepression, cytometry, 30 h; Potency, µM (titrated, usually from 46.1 µM), for the others: at the highest dose GFP derepression (activation); 0.09% of 68,000 active; note: % of control where 0% means no effect
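Murine C127i mammary cells carrying a silenced, stably integrated CMV-driven GFP reporter were treated with compound for 30 hours at 37 C. After PBS washes, GFP-positive cells were counted by laser-scanning microplate cytometry.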
HBB splice mod: modulators of hemoglobin beta chain splicing. Potency, µM (top dose mostly 46.1 µM), for inactives: top-dose activation, most hits filed as activators. 0.06% of 65,000 active. HBB splicing reporter cell assay, activation; EGFP reporter with mutant IVS2-654 intron; response scale: normalised to 500 nM splice-correcting PNA; note: potency is the fitted concentration of half-maximal effect; 0% is about no effect
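HeLa cells stably expressing EGFP interrupted by mutant beta-globin intron 2 (IVS2-654), 500/well in 2% FCS. Treated with compound for 2 days at 37C. Splicing correction scored as total well GFP intensity (488 nm excitation, 500-520 nm emission); 500 nM antisense PNA served as control.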
Peg3 imprint: inducers of genomic imprint erasure in mouse ES cells | mouse ES Peg3-LacZ reporter, beta-gal luminescence, 40 h | Potency, µM (doses to about 60.7 µM), inactives show top-dose activity change, positive = activation, actives largely listed as activators | 0.02% of 110,000 active | AID 1948; note: potency is the fitted concentration of half-maximal effect
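Each well holds 300 Peg3LacZ-Neo (maternal) female ES cells incubated 40 h at 37C, 5% CO2. LacZ is measured by BetaGlo luminescence, with AC50 and maximum efficacy derived from dose-response curves.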
p53ts 32C tox: cytotoxicity in p53ts cells at permissive temperature; H1299-p53A138V at 32C, ATP luminescence viability, 24 h; Potency, µM (series often up to 46.1 µM), for the others: top-dose activity change, negative = cytotoxicity, most hits filed as cytotoxic; 0.93% of 130,000 active;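 note: potency is the fitted concentration of half-maximal effect; 0% = DMSO and -100% = full killing by reference compound; nearly all actives have a fitted effect of over 55% in size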
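ATP-content luminescence (ATPlite) read-out after 24 h compound exposure at 32C in H1299-p53A138V cells (600/well). Tested up to 46 uM. Normalized to DMSO (0%) and 100 uM tamoxifen (100% killing); Hill-fit AC50.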
Ub-GFP proteasome: ubiquitin-GFP accumulation via proteasome inhibition; Ubiquitin-GFP reporter cells, proteasome inhibition, GFP fluorescence; response scale: untreated = 0%, 10 µM MG-132 = 100%; Potency, µM (doses to about 45.9 µM), inactives show top-dose activation (GFP accumulation), hits mostly activators; 67,000 tested, under 10 active; AID 526; active = well fitted activation curve with a large enough effect, not every such curve was filed as active; inconclusive = small, poorly fitted or top-dose-only effect, or another doubt; inactive = no such curve, though single readings can be large or run the other way; note: potency is the fitted concentration of half-maximal effect
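GFP accumulation read-out: laser plate cytometry counting ubiquitin(G76V)-GFP-expressing U2OS cells after 4 hr compound exposure at 37 °C. Titrations spanned 46 uM to 2.9 nM; 0% = basal, 100% = 10 uM MG-132; concentration-response curves fitted.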
p53ts 39C tox: kills p53ts cells at the nonpermissive temperature. Potency, µM (highest dose often 46.1 µM), without a hit: at the top dose activity change, negative = cell killing, hits mostly cytotoxic. AID 902. 1.5% of 130,000 active. H1299-p53A138V viability at 39C, ATP luminescence, 24 h; note: potency is the fitted concentration of half-maximal effect; % is set by controls: 0 for no effect and ±100 for the full control effect; nearly all actives have a fitted effect of over 55% in size
Starred values were filed as active, the others as inactive; ! = a repeat was not active; [ ] = remark or other dose. Shown are actives, neighbours in structure and some others; about 1.6% of the full set was active somewhere. Unless noted, calls come from the whole dose curve; as a rule, active = well fitted curve in the direction sought with a large enough effect; inconclusive = small, poorly fitted or top-dose-only effect, or another doubt; inactive = no such curve, though single readings can be large; an effect the other way counts as inactive or inconclusive.

Results for COc1ccc2c(c1)-c1nc(NC(=O)c3ccc(Cl)cc3)sc1CC2 ?
Peg3 imprint: -7.4%[10.9 µM]; p53ts 32C tox: inconclusive; p53ts 39C tox: 10µM*

How did COc1c(CC=C(C)C)c2c(c3oc(=O)c(-c4ccc(O)cc4)c(O)c13)C=CC(C)(C)O2 do in these assays?
Peg3 imprint: 2.3%; p53ts 32C tox: 3.8%; p53ts 39C tox: -0.1%

Results for COc1cc2c(cc1OC)-c1c(O)c(OC)cc3c1[C@@H](C2)N(C)CC3 ?
Epigenetic mod: -4.0%[9.22 µM]; Ub-GFP proteasome: 2.6%

What do the screens show for `O=C(Nc1nc2c(s1)CCCCCC2)Nc1ccc(F)cc1F`?
Peg3 imprint: -16.1%[10.9 µM]; p53ts 32C tox: -9.9%; p53ts 39C tox: inconclusive

What do the screens show for `CC(C)=CCCC1(C)C=Cc2c(O)c3c(c(CC=C(C)C)c2O1)OC12C(=CC4CC1C(C)(C)OC2(C/C=C(/C)C(=O)O)C4O)C3=O` (centres undefined)?
Peg3 imprint: -39.8%; p53ts 32C tox: 5.01µM*; p53ts 39C tox: 5.01µM*

What do the screens show for `CCCCCCCCCCCCCC(=O)O[C@H]1[C@@H](C)[C@@]2(O)[C@@H](C=C(CO)C[C@]3(O)C(=O)C(C)=C[C@@H]23)C2C(C)(C)[C@]21OC(C)=O` (some centres undefined)?
Epigenetic mod: -2.2%; HBB splice mod: 0.1%; p53ts 32C tox: inconclusive; Ub-GFP proteasome: -2.9%; p53ts 39C tox: 15.8µM*

What do the screens show for `Cc1ccc(C(=O)COC(=O)c2cccc(NC(=O)c3ccc(Br)cc3)c2)cc1`?
Peg3 imprint: -15.9%[10.9 µM]; p53ts 32C tox: inconclusive; p53ts 39C tox: 7.94µM*

How did CC(C)[C@]1(NC(=O)[C@H]2C=C3c4cccc5[nH]cc(c45)C[C@H]3N(C)C2)O[C@@]2(O)[C@H]3CCCN3C(=O)[C@H](Cc3ccccc3)N2C1=O do in these assays?
Epigenetic mod: 2.3%[9.22 µM]; Ub-GFP proteasome: -1.8%

How did O=C(O)[C@@H]1[C@H](C(=O)O)[C@]2(Cl)C(Cl)=C(Cl)[C@@]1(Cl)C2(Cl)Cl do in these assays?
Epigenetic mod: 3.16µM*; HBB splice mod: 1.2%[9.22 µM]; Peg3 imprint: 1.8%[10.9 µM]; p53ts 32C tox: inconclusive; Ub-GFP proteasome: 1.8%[9.17 µM]; p53ts 39C tox: 1µM*

Results for COc1ccc(C(=O)Nc2ccc(Cl)cc2C(=O)c2ccccc2)c(OC)c1 ?
Peg3 imprint: -5.0%[10.9 µM]; p53ts 32C tox: 1.9%; p53ts 39C tox: -9.2%

What do the screens show for `CCC(C)C(=O)c1c(O)c(C)c2oc3c(C)c(O)c(C(=O)C(C)CC)c(O)c3c2c1O` (centres undefined)?
Peg3 imprint: 6.2%; p53ts 32C tox: 12.6µM*; p53ts 39C tox: 12.6µM*

What do the screens show for `CN1CC[C@@]2(C)c3cc(O)ccc3N(C)C12` (some centres undefined)?
Peg3 imprint: -64.0%

What do the screens show for `NC1=NC([S][Hg][c]2ccc(N)cc2)c2ncn([C@@H]3O[C@H](CO)[C@@H](O)[C@@H]3O)c2N1` (some centres undefined)?
Peg3 imprint: 3.7%[10.9 µM]

Results for N[C@H](Cc1c[nH]c2ccccc12)P(=O)(O)O ?
Epigenetic mod: 0.0%[9.22 µM]; HBB splice mod: 1.7%[9.22 µM]; Peg3 imprint: 0.631µM*; p53ts 32C tox: -1.0%[9.22 µM]; Ub-GFP proteasome: 5.8%[9.17 µM]; p53ts 39C tox: 3.2%[9.22 µM]

Results for O=C(COC(=O)c1cccc(NC(=O)c2ccc(Br)cc2)c1)c1ccc(Br)cc1 ?
Peg3 imprint: inconclusive; p53ts 32C tox: -24.4%; p53ts 39C tox: inconclusive

What do the screens show for `CCC(=O)OC1CCC2C3CCc4cc(O)ccc4C3CC[C@]12C` (some centres undefined)?
Peg3 imprint: -34.7%; p53ts 32C tox: inconclusive; p53ts 39C tox: 10µM*

How did CCc1ccc(-n2c(=O)c3sc4ccccc4c3n(CC(=O)NC3CCCC3)c2=O)cc1 do in these assays?
Peg3 imprint: -14.1%[10.9 µM]; p53ts 32C tox: -8.0%; p53ts 39C tox: inconclusive

What do the screens show for `C=C[C@@H]1CN2CC[C@H]1CC2[C@H](O)c1ccnc2ccccc12` (some centres undefined)?
Peg3 imprint: 6.9%[10.9 µM]

What do the screens show for `c1ccc(C(OCCN2CCNCC2)c2ccccc2)cc1`?
Epigenetic mod: 0.9%; HBB splice mod: -0.2%[57.5 µM]; Peg3 imprint: -23.7%; p53ts 32C tox: -4.8%; Ub-GFP proteasome: -0.9%; p53ts 39C tox: -18.4%

What do the screens show for `CC1CC[C@@]2(OC1)O[C@@H]1[C@@H](O)[C@H]3C4CC[C@H]5C[C@@H](O[C@@H]6O[C@H](CO)[C@H](O[C@@H]7O[C@H](CO)[C@@H](O)[C@H](O[C@@H]8OC[C@@H](O)[C@H](O)[C@H]8O)[C@H]7O[C@@H]7O[C@H](CO)[C@@H](O)[C@H](O[C@@H]8O[C@H](CO)[C@@H](O)[C@H](O)[C@H]8O)[C@H]7O)[C@H](O)[C@H]6O)[C@H](O)C[C@]5(C)C4CC[C@]3(C)[C@H]1[C@@H]2C` (some centres undefined)?
Peg3 imprint: -22.3%; p53ts 32C tox: 12.6µM*; p53ts 39C tox: 12.6µM*

How did NC(=O)CI do in these assays?
Epigenetic mod: -0.6%; HBB splice mod: 2.1%; Peg3 imprint: -33.7%; p53ts 32C tox: 6.31µM*; Ub-GFP proteasome: -1.5%; p53ts 39C tox: 5.01µM*

How did C(=C/c1ccccc1)/CN1CCN(CCOC(c2ccccc2)c2ccccc2)CC1 do in these assays?
Epigenetic mod: 7.4%; Peg3 imprint: -19.0%; p53ts 32C tox: -18.5%; Ub-GFP proteasome: -2.6%; p53ts 39C tox: 31.6µM*

What do the screens show for `C[C@]1(C(=O)O)[C@@H]2CC[C@@H](O2)[C@@]1(C)C(=O)O`?
Epigenetic mod: 0.0%; HBB splice mod: 1.4%; p53ts 32C tox: 171.1%; Ub-GFP proteasome: 6.6%; p53ts 39C tox: 65.9%

What do the screens show for `Cn1ncc2c(NCc3ccc(F)cc3)ncnc21`?
Peg3 imprint: -6.4%[10.9 µM]; p53ts 32C tox: -2.1%; p53ts 39C tox: inconclusive

Results for CC(C)=CCCC1(C)C=Cc2c(O)c3c(c(CC=C(C)C)c2O1)OC12C(=CC4CC1C(C)(C)OC2(C/C=C(/C)C(=O)O)C4=O)C3=O (centres undefined) ?
Peg3 imprint: -34.4%; p53ts 32C tox: 3.98µM*; p53ts 39C tox: 6.31µM*

What do the screens show for `[O]=[Cr](=[O])([OH])[O][Cr](=[O])(=[O])[OH]`?
HBB splice mod: inconclusive; Peg3 imprint: -18.0%; p53ts 32C tox: -5.2%[1.84 µM]; p53ts 39C tox: 10µM*

What do the screens show for `O=C(c1ccccc1Cl)N1CCC(c2nc3ccccc3s2)CC1`?
Peg3 imprint: -6.2%[10.9 µM]; p53ts 32C tox: inconclusive; p53ts 39C tox: -13.4%
